Reference: PubChem BioAssay AID624309 (Sanford-Burnham Center for Chemical Genomics, 2012)
The campaign covered roughly 2,000 compounds. About 260 (13%) were called active. Not all results are given here. A number with no mark means an inactive call. Cut-off read from the data, not from the text of the source: active = inhibition mostly above about 42% (no sharp cut-off); inactive = mostly below about 42%.

What follows are compounds tested on Nicotinate mononucleotide adenylyltransferase NadD (Staphylococcus aureus N315) (assay: S. aureus NadD enzyme activity blockers – biochemical, colorimetric, single concentration, confirmation (AID 624309)). Conditions: purified S. aureus NadD, colorimetric enzyme assay; at 20 µM; stronger effect = higher value.

With `Cc1cc(N2C(=O)C(O)=C(C(=O)c3ccc(C)o3)C2c2ccc(OCc3ccccc3)cc2)no1` (configuration not stated) the inhibition was 51.4% (active).
For `Cc1cc(C)c2nc(-c3cccnc3)cc(C(=O)Nc3ccc(S(=O)(=O)Nc4onc(C)c4C)cc3)c2c1`, the inhibition was 64% (active).
`Nc1ccc2nc3c(=O)[nH]c(=S)[nH]c3nc2c1` was tested, and the inhibition was 72.4% (active).
In the case of `COc1ccc(NS(=O)(=O)c2ccc(NC(=S)NC(=O)/C=C/c3ccc(C)cc3)cc2)nn1`, the inhibition is reported as 58.1% (active).
For `Cc1ccc(/C=C/C(=O)Nc2ccc([N+](=O)[O-])c(NC(=O)/C=C/c3ccc(C)o3)c2)o1`, the inhibition was 60.6% (active).
In the case of `CCOC(=O)c1ccccc1N1C(=O)C2Sc3[nH]c(=O)sc3C(/C=C/c3ccccc3)C2C1=O` (configuration not stated), the inhibition is reported as 57.6% (active).
In the case of `C=CC1=C(C(=O)O)N2C(=O)[C@@H](NC(=O)/C(=N/OCC(=O)O)c3csc(N)n3)[C@H]2SC1`, the inhibition is reported as 95.8% (active).
With `CC1(OC(=O)C2CCCC2)C(=O)C=C2C=C(c3ccc(C#N)cc3)OC=C2C1=O` (configuration not stated) the inhibition was 73.5% (active).
`COc1ccc(Br)cc1/C=N/Nc1ccc(S(=O)(=O)Nc2ccccc2C(=O)O)cc1[N+](=O)[O-]` was tested, and the inhibition was 73.9% (active).
For `Cc1ccc(NS(=O)(=O)c2ccc(N/N=C/c3ccccc3OCC(=O)O)c([N+](=O)[O-])c2)c(C)c1`, the inhibition was 64.9% (active).
In the case of `O=C(Nc1ccc(S(=O)(=O)Nc2nccs2)cc1)c1cc(-c2ccncc2)nc2ccccc12`, the inhibition is reported as 44.5% (active).

Compared with `CCCn1c(C)cc(-c2csc(NC(=O)CCc3nc4ccccc4c(=O)[nH]3)n2)c1C`, `O=C(CSc1nc2ccccc2c(=O)[nH]1)Nc1nc(-c2ccc(Br)cc2)cs1` is lower in inhibition: 25.1% for the first, 6.59% for the second.

Compared with `CCc1ccc(-n2c(=S)sc3c(=O)n(-c4ccccc4OC)c(=S)[nH]c32)cc1`, `COc1ccccc1/C=C/C=N/n1c(-c2ccc(Cl)cc2Cl)n[nH]c1=S` is higher in inhibition: 5.54% for the first, 17.4% for the second.

First: Cc1ccc(C(=O)COC(=O)c2cccc(N3C(=O)c4c(C)nc5ccccc5c4C3=O)c2)cc1C
Second: O=C(COC(=O)c1cc(=O)[nH]c2ccccc12)Nc1nc(-c2cccc(Br)c2)cs1
The inhibition of the first is lower: 0.6% for the first, 5.44% for the second.

Going from `COc1cccc2sc(NNC(=O)c3nc4ccccc4s3)nc12` to `COc1ccc(C(=O)Nc2cccc(/C=C(/CCC(=O)O)c3nc4ccccc4s3)c2)cc1`, the inhibition falls from 43.7% to 35.7%.

Compared with `CCOc1ccc(CCN2C(=S)N([C@@H](CC(C)C)CN3CCC[C@@H]3CN3C(=S)NC[C@@H]3Cc3ccc(O)cc3)C[C@@H]2Cc2ccc(O)cc2)cc1`, `O=C1NC[C@H](Cc2ccc(O)cc2)N(C[C@@H]2CCCN2C[C@H](Cc2ccccc2)N2C[C@H](Cc3ccccc3)N(CC3CCCCC3)C(=O)C2=O)C1=O` is higher in inhibition: 29.1% for the first, 38.1% for the second.

First: COc1ccc(C(=O)/C=C/c2ccc(-c3ccccc3)cc2)cc1CSCC(=O)O
Second: COc1ccc(-c2nn(-c3ccccc3)cc2/C=N/Nc2ccccn2)cc1OC
The inhibition of the first is higher: 46.5% for the first, 5.86% for the second.

First: Cc1ccc(Cn2c(=N)c(S(=O)(=O)c3ccc(C)cc3)cc3c(=O)n4ccccc4nc32)cc1
Second: Cc1ccc(Cn2c(C)nc3c(c2=O)c2nc4ccccc4nc2n3Cc2ccco2)cc1
The inhibition of the first is higher: 20.4% for the first, 11.8% for the second.

Compared with `Cc1ccc(N2C(=O)C3N=NN(CC(=O)N4N=C(c5cccc6ccccc56)CC4c4ccccc4)C3C2=O)cc1` (configuration not stated), `COc1ccc(C2=NN(C(=O)CSc3nc(=O)n4ccc(C)cc4n3)C(c3ccc(C)cc3)C2)cc1` (configuration not stated) is lower in inhibition: 33.1% for the first, 18.2% for the second.

Compared with `CC(=O)Nc1ccc(Nc2cc(C)nc(Nc3ccc(NC(C)=O)cc3)n2)cc1`, `O=C(Nc1ccc(NC(=O)c2cccs2)cc1)c1ccc2ccccc2c1` is lower in inhibition: 9.22% for the first, -0.66% for the second.

Going from `Cc1ccc(C(=O)Oc2coc(CSc3nnc(NC(=O)c4cccs4)s3)cc2=O)cc1C` to `Cc1ccc(-c2nc(-c3cccnc3)sc2CC(=O)Nc2ccc(C)c(Cl)c2)cc1`, the inhibition falls from 13.8% to -1.82%.

First: CC(C)CC1C(=O)N(Cc2cn(Cc3ccco3)nn2)CCS(=O)(=O)N1Cc1ccc(-c2ccc(Cl)c(Cl)c2)cc1 (configuration not stated)
Second: O=C(CSc1nnc(-c2cccnc2)n1Cc1ccco1)c1ccc(Cl)c(Cl)c1
The inhibition of the first is higher: 35% for the first, 32.6% for the second.

Compared with `COc1cc(C2CC(=O)N3CN(Cc4ccccc4)CSC3=C2C#N)ccc1OCc1ccccc1` (configuration not stated), `Cn1c2ccccc2c(=O)c2c(=O)n(Cc3ccco3)c(COc3ccccc3)nc21` is higher in inhibition: 4.07% for the first, 10.4% for the second.

Compared with `COCCCn1c(=O)/c(=C/c2ccccc2OC(C)C)s/c1=C(\C#N)C(=O)Nc1ccc(C(=O)O)cc1`, `CC(C)(C)C(=O)Nc1ccc(C(=O)N/N=C/c2ccccc2OC(=O)c2ccc(Cl)cc2Cl)cc1` is lower in inhibition: 12.9% for the first, 0.49% for the second.

Compared with `NNc1cccc(C=Cc2ccccc2)cc1=O`, `C/C(=N\NC(=O)CNc1cccc2ccccc12)c1ccc(Br)s1` is lower in inhibition: 39.5% for the first, 8.07% for the second.

Going from `COc1ccc(Cl)cc1C(=O)NNC(=S)NC(=O)/C=C/c1ccco1` to `CC(C)Oc1ccc(/C=C(\NC(=O)/C=C/c2ccco2)C(=O)NCCc2nc3ccccc3[nH]2)cc1`, the inhibition rises from -2.56% to 37.9%.

First: C[C@H](CO)N1C[C@H](C)[C@H](CN(C)C(=O)Nc2ccc(C(F)(F)F)cc2)Oc2c(NC(=O)c3ccncc3)cccc2C1=O
Second: COc1ccc(NS(=O)(=O)c2cc(NC(=O)CC(=O)c3ccc([N+](=O)[O-])cc3)ccc2C)cc1
The inhibition of the first is lower: 27.5% for the first, 28.1% for the second.

First: Cc1ccc2nc(/C(C#N)=C\c3ccc(OC(=O)c4cccs4)cc3)[nH]c2c1
Second: O=C(N/N=C/c1ccc(Cl)cc1)c1nc2ccc([N+](=O)[O-])cc2c(=O)[nH]1
The inhibition of the first is higher: 21% for the first, 9.54% for the second.

First: CCCn1c(C(C)Nc2nc(-c3ccc(C)cc3)cs2)nc2cc(Cl)c(N3CCCCC3)cc21 (configuration not stated)
Second: CCOc1ccc2nc(N3CCCN(C(=O)Nc4ccccc4C)CC3)c(C#N)cc2c1
The inhibition of the first is higher: 0.81% for the first, -3.08% for the second.

Going from `CCC(NC(=O)c1cc(COc2ccc(F)c(F)c2)on1)c1ccncc1` (configuration not stated) to `CCOc1ccc2nc(/N=C/c3nc(-c4ccccc4)oc3O)sc2c1`, the inhibition rises from 2.18% to 5.96%.

Compared with `c1ccc(-c2nccc(-c3ccc(-n4cnc5ccccc54)cc3)n2)nc1`, `Cc1nn2c(c1-c1ccccc1)N=C(c1ccco1)CC2c1ccccc1` (configuration not stated) is higher in inhibition: 16.5% for the first, 21.2% for the second.

First: Cc1ccc(Cn2nnc3c(=O)[nH]c(C4CCN(S(=O)(=O)/C=C/c5ccccc5)CC4)nc32)cc1
Second: Cc1noc(/C=C/c2ccco2)c1S(=O)(=O)N1CCC(C(=O)N2CCc3ccccc32)CC1
The inhibition of the first is higher: 37% for the first, 4.7% for the second.

First: Cc1cc(C(=O)CSc2nc(N)cc(=O)[nH]2)c(C)n1CCc1ccc(Cl)cc1
Second: Cc1cc2nc(-c3ccco3)c(Cc3cccc(F)c3)n2c(C)c1Br
The inhibition of the first is lower: 21.5% for the first, 22.4% for the second.

Going from `C#Cc1cc(N2CCN(C(=O)c3ccoc3)CC2)n2nc(-c3cccc(Cl)c3)cc2n1` to `O=C(NCC(=O)N1CCN(c2ccccc2O)CC1)c1ccc2ccccc2c1`, the inhibition rises from 25.9% to 34.8%.

Going from `Cn1cncc1C#Cc1c(-c2ccsc2)sc2ccccc12` to `CCN(CC)C(=O)c1sc2nc(-c3ccccc3)ccc2c1N`, the inhibition falls from 9.54% to -11.1%.

Compared with `CCC(c1nnnn1Cc1ccco1)N(Cc1cc2cc(OC)ccc2[nH]c1=O)C1CCCCC1` (configuration not stated), `Nc1nc2n(n1)C(c1ccco1)CC(c1ccc(Cl)c(Cl)c1)N2` (configuration not stated) is lower in inhibition: 14.9% for the first, 13.2% for the second.

Compared with `CCCCCCc1cc2cc(-c3nnc(-c4ccccc4)o3)c(=O)oc2cc1O`, `CCCCCCC(=O)Nc1nc(C)c(-c2csc(Nc3cc(Cl)ccc3OC)n2)s1` is higher in inhibition: -1.61% for the first, 5.75% for the second.

First: Cc1cc(O)c(C(=O)/C=C/c2c(F)c(F)c(F)c(F)c2F)c(=O)o1
Second: Cc1ccc(Cc2cnc(NC(=O)/C(C#N)=C/c3ccc(-c4cccc([N+](=O)[O-])c4)o3)s2)cc1
The inhibition of the first is higher: 12.9% for the first, 5.75% for the second.

First: Nc1[nH]c(=S)nc2nc(-c3ccccc3)c(-c3ccccc3)nc12
Second: Cc1nn(-c2ccccc2)c(C)c1/C=N/NC(=O)CSc1nc2ccccc2c(=O)n1-c1ccccc1
The inhibition of the first is higher: 38.5% for the first, 8.17% for the second.

First: COc1ccc([N+](=O)[O-])cc1NC(=O)CC1SC(=Nc2cccc(C)c2C)N(/N=C(\C)c2ccc(C)cc2)C1=O (configuration not stated)
Second: COC(=O)c1ccc2nc(-c3ccc(C)cc3)c(Cc3ccc(OC)cc3C)n2c1
The inhibition of the first is lower: -2.98% for the first, 12.6% for the second.

Going from `Cc1nc(N2CCN(c3ccccn3)CC2)c2c(C)c(C(=O)Nc3ccc(F)c(Cl)c3)sc2n1` to `O=C(CSc1nc(Nc2ccccc2)nc(N2CCOCC2)n1)Nc1cc(Cl)ccc1O`, the inhibition rises from 3.33% to 43.2%.

First: O=C(O)c1ccc(COCC(F)(F)F)cc1
Second: COc1cccc(-c2nn(-c3ccccc3)cc2/C=C(\C#N)C(=O)NCCCn2ccnc2)c1
The inhibition of the first is higher: 10.3% for the first, 2.7% for the second.

Compared with `CCOc1ccc(-c2n[nH]c(=S)n2/N=C/c2cc3c(cc2[N+](=O)[O-])OCO3)cc1`, `Cc1cc(C)c(S(=O)(=O)NN=C2c3ccccc3[C@H]3Cc4csc[n+]4[C@@H]23)c(C)c1` is higher in inhibition: 4.81% for the first, 30.1% for the second.

Going from `N#CC1=C(SCc2ccc(C#N)cc2)N=C(N)C(c2nc(-c3ccccc3)cs2)C12CCCCC2` (configuration not stated) to `CCn1cc(C(=O)NCCCN2CCCCCC2)c(=O)c2cc(S(=O)(=O)N3CCc4ccccc4C3)ccc21`, the inhibition falls from 24.2% to -16.2%.
